The campaign covered roughly 5,500 compounds. About 2,000 (36%) were called active. About 18% were inconclusive and are not listed. No stated cut-off is given here; in the data, active means normalized growth mostly below about 0.91 (no sharp cut-off); inconclusive means no clear call, values can overlap the other calls; inactive means mostly above about 0.92. This is one part of the list.
Assay: chemical genetic growth profiling, strain panel (AID 1159580);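 further: tested at 20 µM; growth read once vehicle control cultures reached saturation at 30 °C; 1 = growth at the plate median or of vehicle wells; lower values mean less growth of the strain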
Settings: growth OD

Measured: normalized growth

CCCCOC(=O)c1ccccc1C(=O)OCc1ccccc1
inactive: S. cerevisiae deletion strains, locus YAL013W, strain DEP1, hits give low values 0.988 | S. cerevisiae deletion strains, locus YBR021W, strain FUR4, hits give low values 0.965 | S. cerevisiae deletion strains, locus YBR229C, strain ROT2, hits give low values 0.987 | S. cerevisiae deletion strains, locus YCL029C, strain bik1, hits give low values 0.957 | S. cerevisiae deletion strains, locus YDL035C, strain GPR1, hits give low values 0.956 | S. cerevisiae deletion strains, locus YDL074C, strain BRE1, hits give low values 0.971 | S. cerevisiae deletion strains, locus YDL101C, strain DUN1, hits give low values 0.99 | S. cerevisiae deletion strains, locus YDL134C, strain PPH21, hits give low values 0.986 | S. cerevisiae deletion strains, locus YDL185W, strain tfp1, hits give low values 0.961 | S. cerevisiae deletion strains, locus YDL192W, strain arf1, hits give low values 0.972 | S. cerevisiae deletion strains, locus YDR101C, strain arx1, hits give low values 0.971 | S. cerevisiae deletion strains, locus YDR150W, strain NUM1, hits give low values 0.947 | S. cerevisiae deletion strains, locus YDR162C, strain NBP2, hits give low values 0.975 | S. cerevisiae deletion strains, locus YDR318W, strain mcm21, hits give low values 0.967 | S. cerevisiae deletion strains, locus YDR388W, hits give low values 0.95 | S. cerevisiae deletion strains, locus YDR502C, strain sam2, hits give low values 0.966 | S. cerevisiae deletion strains, locus YEL061C, strain CIN8, hits give low values 0.989 | S. cerevisiae deletion strains, locus YER110C, hits give low values 0.968 | S. cerevisiae deletion strains, locus YER155C, strain BEM2, hits give low values 0.968 | S. cerevisiae deletion strains, locus YER167W, strain BCK2, hits give low values 0.983 | S. cerevisiae deletion strains, locus YGL078C, strain dbp3, hits give low values 0.968 | S. cerevisiae deletion strains, locus YGL086W, strain mad1, hits give low values 0.975 | S. cerevisiae deletion strains, locus YGL248W, strain PDE1, hits give low values 0.993 | S. cerevisiae deletion strains, locus YGR078C, strain PAC10, hits give low values 0.97 | S. cerevisiae deletion strains, locus YGR135W, strain pre9, hits give low values 0.972 | S. cerevisiae deletion strains, locus YGR229C, strain SMI1, hits give low values 0.895 | S. cerevisiae deletion strains, locus YGR252W, strain gcn5, hits give low values 0.994 | S. cerevisiae deletion strains, locus YHR030C, strain SLT2, hits give low values 0.981 | S. cerevisiae deletion strains, locus YHR079C, strain IRE1 (second series), hits give low values 0.966 | S. cerevisiae deletion strains, locus YHR094C, strain hxt1, hits give low values 0.965 | S. cerevisiae deletion strains, locus YHR129C, strain ARP1, hits give low values 0.983 | S. cerevisiae deletion strains, locus YHR200W, strain rpn10, hits give low values 0.978 | S. cerevisiae deletion strains, locus YIL066C, strain RNR3, hits give low values 0.929 | S. cerevisiae deletion strains, locus YIL073C, strain SPO22, hits give low values 0.821 | S. cerevisiae deletion strains, locus YIL125W, strain kgd1, hits give low values 0.978 | S. cerevisiae deletion strains, locus YIR030C, strain dcg1, hits give low values 0.965 | S. cerevisiae deletion strains, locus YJL095W, strain BCK1, hits give low values 0.994 | S. cerevisiae deletion strains, locus YJL134W, strain LCB3, hits give low values 0.968 | S. cerevisiae deletion strains, locus YJL168C, strain set2, hits give low values 0.974 | S. cerevisiae deletion strains, locus YJL187C, strain SWE1 (second series), hits give low values 0.971 | S. cerevisiae deletion strains, locus YJR043C, strain POL32, hits give low values 0.989 | S. cerevisiae deletion strains, locus YJR075W, strain HOC1, hits give low values 0.98 | S. cerevisiae deletion strains, locus YKL009W, strain mrt4, hits give low values 0.94 | S. cerevisiae deletion strains, locus YKL068W, hits give low values 0.964 | S. cerevisiae deletion strains, locus YKL085W, strain MDH1 (second series), hits give low values 0.973 | S. cerevisiae deletion strains, locus YKL085W, strain MDH1, hits give low values 0.973 | S. cerevisiae deletion strains, locus YKL190W, strain CNB1, hits give low values 0.979 | S. cerevisiae deletion strains, locus YKR001C, strain vps1, hits give low values 0.959 | S. cerevisiae deletion strains, locus YLR039C, strain RIC1, hits give low values 0.934 | S. cerevisiae deletion strains, locus YLR058C, strain SHM2, hits give low values 0.974 | S. cerevisiae deletion strains, locus YLR102C, strain apc9, hits give low values 0.971 | S. cerevisiae deletion strains, locus YLR262C, strain YPT6, hits give low values 0.858 | S. cerevisiae deletion strains, locus YLR268W, strain sec22, hits give low values 0.968 | S. cerevisiae deletion strains, locus YLR330W, strain CHS5, hits give low values 0.987 | S. cerevisiae deletion strains, locus YLR342W, strain FKS1 (second series), hits give low values 0.952 | S. cerevisiae deletion strains, locus YLR371W, strain rom2, hits give low values 0.97 | S. cerevisiae deletion strains, locus YLR418C, strain cdc73, hits give low values 0.976 | S. cerevisiae deletion strains, locus YML016C, strain PPZ1, hits give low values 0.996 | S. cerevisiae deletion strains, locus YML032C, strain rad52, hits give low values 0.964 | S. cerevisiae deletion strains, locus YML124C, strain tub3, hits give low values 0.956 | S. cerevisiae deletion strains, locus YMR078C, strain ctf18, hits give low values 0.957 | S. cerevisiae deletion strains, locus YMR223W, strain ubp8, hits give low values 0.957 | S. cerevisiae deletion strains, locus YMR263W, strain SAP30, hits give low values 0.973 | S. cerevisiae deletion strains, locus YMR307W, strain GAS1, hits give low values 0.718 | S. cerevisiae deletion strains, locus YNL067W, strain RPL9B, hits give low values 0.979 | S. cerevisiae deletion strains, locus YNL128W, strain TEP1, hits give low values 0.985 | S. cerevisiae deletion strains, locus YNL153C, strain GIM3, hits give low values 0.981 | S. cerevisiae deletion strains, locus YNL233W, strain BNI4, hits give low values 0.998 | S. cerevisiae deletion strains, locus YNL250W, strain rad50, hits give low values 0.968 | S. cerevisiae deletion strains, locus YNL271C, strain bni1, hits give low values 0.973 | S. cerevisiae deletion strains, locus YNL298W, strain CLA4, hits give low values 0.949 | S. cerevisiae deletion strains, locus YNL307C, strain MCK1, hits give low values 0.915 | S. cerevisiae deletion strains, locus YNL322C, strain KRE1, hits give low values 0.981 | S. cerevisiae deletion strains, locus YNR052C, strain pop2, hits give low values 0.964 | S. cerevisiae deletion strains, locus YOL006C, strain TOP1, hits give low values 0.838 | S. cerevisiae deletion strains, locus YOL012C, strain htz1 0.742 | S. cerevisiae deletion strains, locus YOL147C, strain pex11, hits give low values 0.964 | S. cerevisiae deletion strains, locus YOR061W, strain CKA2, hits give low values 0.984 | S. cerevisiae deletion strains, locus YOR069W, strain VPS5, hits give low values 0.982 | S. cerevisiae deletion strains, locus YOR136W, strain idh2, hits give low values 0.972 | S. cerevisiae deletion strains, locus YOR144C, strain elg1, hits give low values 0.962 | S. cerevisiae deletion strains, locus YOR184W, strain ser1, hits give low values 0.931 | S. cerevisiae deletion strains, locus YOR316C, strain cot1, hits give low values 0.972 | S. cerevisiae deletion strains, locus YPL055C, strain LGE1, hits give low values 0.957 | S. cerevisiae deletion strains, locus YPL241C, strain CIN2, hits give low values 0.979 | S. cerevisiae deletion strains, locus YPR119W, strain clb2, hits give low values 0.955 | S. cerevisiae deletion strains, locus YPR141C, strain kar3, hits give low values 0.959 | S. cerevisiae deletion strains, locus YPR163C, strain tif3, hits give low values 0.963 | S. cerevisiae deletion strains, locus YPR167C, strain met16, hits give low values 0.98 | S. cerevisiae deletion strains, strain wtn01, hits give low values 0.96 | S. cerevisiae strains, strain wild type, hits give low values 0.981

From PubChem BioAssay AID1159580 (chemical genetic matrix, 2015)
